Test results as given in the supplement of paper PMC3334620.
Whole data set: some 33,000 sequences, median “E-score (-0.5 to 0.5)” near -0.043, cut for the highest 2% near 0.37. The list comes from a sample in which the highest values are over-represented; it also holds similar and randomly drawn sequences.

biological target: T1, Upc2 (UniProt Q12151); test: PBM E-score (8-mer binding enrichment) (E-score (-0.5 to 0.5)); higher = stronger / more preferred TF binding; details: protein concentration: 200 nM; construct: GST-full length
T1 sequence: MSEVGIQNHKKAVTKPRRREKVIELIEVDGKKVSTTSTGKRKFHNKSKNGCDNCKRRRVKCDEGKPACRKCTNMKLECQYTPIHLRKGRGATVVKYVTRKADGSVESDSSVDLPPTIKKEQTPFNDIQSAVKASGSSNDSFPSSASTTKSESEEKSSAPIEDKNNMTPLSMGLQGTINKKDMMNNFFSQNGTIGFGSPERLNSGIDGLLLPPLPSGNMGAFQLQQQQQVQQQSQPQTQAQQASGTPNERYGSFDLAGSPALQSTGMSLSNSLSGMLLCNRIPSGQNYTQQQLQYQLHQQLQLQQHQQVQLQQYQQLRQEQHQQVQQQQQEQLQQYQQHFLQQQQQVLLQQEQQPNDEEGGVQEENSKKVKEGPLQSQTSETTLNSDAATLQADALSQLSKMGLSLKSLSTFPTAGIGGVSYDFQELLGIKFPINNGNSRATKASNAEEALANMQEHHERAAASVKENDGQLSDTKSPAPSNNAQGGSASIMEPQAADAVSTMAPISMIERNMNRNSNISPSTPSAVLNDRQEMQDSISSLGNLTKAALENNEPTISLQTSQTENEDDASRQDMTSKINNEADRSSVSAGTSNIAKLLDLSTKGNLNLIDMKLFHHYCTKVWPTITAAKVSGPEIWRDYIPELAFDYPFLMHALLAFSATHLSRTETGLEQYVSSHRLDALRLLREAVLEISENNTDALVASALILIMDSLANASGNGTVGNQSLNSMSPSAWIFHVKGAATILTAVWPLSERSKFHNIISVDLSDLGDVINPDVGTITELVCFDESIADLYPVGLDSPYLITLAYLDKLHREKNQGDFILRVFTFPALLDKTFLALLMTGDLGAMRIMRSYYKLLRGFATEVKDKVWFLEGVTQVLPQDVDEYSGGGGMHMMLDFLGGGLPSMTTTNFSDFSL
How it was run: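 Using PURExpress in vitro transcription/translation, GST-tagged yeast transcription factors were made in full-length or DNA-binding-domain form. These were applied at about 100-200 nM to double-stranded universal all-10-mer Agilent arrays, and bound protein was detected with fluorescent anti-GST. Scans were normalised with masliner before the Universal PBM Analysis Suite assigned E-scores to ungapped eight-base words pooled with their reverse complements.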

Sequence | PBM E-score
CTTAGATA | -0.0328
GATGATAC | 0.0998
CAACTTCA | -0.0217
AAAGAAGG | -0.138
CTACCACA | -0.234
CGTCGAAC | 0.0511
ACTCGTTA | 0.35
AGAGCATA | -0.0221
CATCTAGA | 0.0683
CACAGATA | -0.136
GTACGGTA | 0.365
ACGACACC | 0.374
CAACGAAG | 0.235
ATGAACGC | 0.14
ACTTATCG | 0.00736
CCGTTCAC | 0.291
ATAGGTCC | -0.132
CCAAGCTA | -0.182
GGATCGAA | 0.211
GCTGGATA | -0.131
GAGTACGC | -0.0301
CTACGGAA | 0.0194
CACGTAGA | 0.0732
ATTTCTTC | -0.026
CGTATAAC | 0.478

Sequence | PBM E-score
ACTATCAG | -0.196
AAACGGGT | 0.344
GTATAATA | 0.375
CGTATGTA | 0.387
CCCGTTTC | 0.197
CTCTACGC | 0.0628
CGCATAGC | 0.265
AAGATCGC | 0.148
AGAGGACG | -0.0919
GGTAAAAC | 0.0926
CAGAACGC | -0.0286
CGGGCATC | 0.0742
TACTCAGA | -0.0518
CCAGAGGA | -0.256
GCGACGCA | 0.108
ACGACTCG | 0.381
ACCAGAAT | -0.00733
GCGTACAC | 0.33
CTTAGCGC | 0.126
ACCCGTAT | 0.396
CGTCGGGC | -0.231
GACCAAGC | -0.234
GCAATCTA | -0.0928
GCGTTCAA | 0.173
TCTCACCA | -0.14

Sequence | PBM E-score
CCACGAAA | -0.0902
AGTCGTCA | -0.167
AGTACGCA | -0.0414
GAAGTACC | 0.114
ATATATAA | 0.141
CCGTACCC | 0.379
GCGAGGTA | 0.244
AGTAAACG | 0.442
GCTACTCC | -0.242
CAATACGC | 0.0949
ACTGTACT | 0.0214
GAATTAGC | -0.0225
GGCTACTA | -0.0652
AAAGGCTA | -0.173
ATACGAAA | 0.47
GGATGGTA | 0.0248
CATATACA | 0.05
CCATAGAA | -0.25
TACGAGCA | 0.465
CTGCTCAC | 0.00302
GGCAAGGA | -0.205
GGTATGAA | 0.0119
GGTTCCCA | -0.0861
AATGACCC | -0.157
CTCGTAAC | 0.425

Sequence | PBM E-score
CTCGTTGC | 0.356
CAAGACAA | -0.0401
CAGGGTAA | -0.14
GGCGTCCA | -0.398
GCACGATA | -0.0168
AGCTCGTA | 0.473
CCGTAAGA | 0.21
CTCTATAC | 0.397
GAGTACAA | -0.0557
GCCTTGAA | -0.189
AACGACCT | 0.386
GAGTTCTA | -0.141
GGCTCGGA | 0.0556
GGCGTTAA | 0.161
ACTCTAGC | -0.12
ATATCGTA | 0.427
ACGTATTG | 0.209
AAAGGAGC | -0.113
AATATACA | 0.0677
GTACGATA | 0.445
TTGTAAAA | 0.0751
TATCGTGA | 0.0236
GCAGTATA | 0.219
ACGAACCG | 0.378
AAGCCTAT | -0.0475

Sequence | PBM E-score
GATCACAA | -0.0358
AAAAACTG | -0.0494
AACGGAAA | 0.216
GACGACGA | -0.00938
CGCAACGC | 0.0437
GTTAGCGA | 0.194
ACGTATCA | 0.254
CGGGAGGA | -0.157
AGTTCTCA | -0.107
GCCTCGAA | 0.00343
GACGAATC | 0.138
AGACGATG | 0.0313
AATCGTCT | 0.0582
AACGACAC | 0.428
ATAGATTC | -0.12
GGTTTAAC | 0.138
GCATACCA | 0.00545
GACCCCAA | -0.0347
ACGAGTGC | 0.377
AAACGGCA | 0.37
GGAAGTAA | -0.0533
CGTGCGAA | 0.214
AGGTACGG | 0.354
CGCCGCTC | -0.0776
CACTAGCC | -0.0426

Sequence | PBM E-score
CAAGCGAC | 0.169
TCACCTGA | -0.284
AGACCCAT | -0.186
CGTACCCC | 0.391
CATTAGCG | 0.197
AGACGACA | 0.104
AAAGGTGG | -0.0797
CGGTCACA | 0.0569
CTACGAGA | 0.359
ATATACTC | -0.0113
AAATACGA | 0.449
ACAGTAGA | -0.0149
ACCGTACC | 0.366
GTGTCGTA | 0.44
CCTGTACC | -0.0294
GTACGAGA | 0.472
CAAAAGCA | 0.0182
CGCTATAC | 0.392
ATTGTACA | -0.0603
ACGATACT | 0.313
ACGACAGC | 0.336
GGCCTCTA | -0.0932
GCTGCGGA | -0.164
AGAACGAG | 0.42
AGCGTACG | 0.354

Sequence | PBM E-score
CCGTATAA | 0.483
CGGATACG | 0.408
CTGGCGAA | -0.174
GAAACAAA | 0.0262
AGATCGTG | 0.0463
AGGGTCCC | -0.229
CCGAGTCC | -0.0483
AAATAGAA | -0.0216
GAGGGGAC | -0.152
ACTCGTTG | 0.198
GTTCGTCA | -0.0278
ACGATCGT | 0.438
CAAATAGA | -0.0516
ATTGAACA | -0.0652
GAAACGGC | 0.187
AGAAGAAG | -0.0336
AGCCCTTC | -0.211
CACTCGTC | 0.0141
ATACGAAC | 0.472
ACCGATAG | -0.0483
GTTGCAGA | -0.126
CAATACGA | 0.419
